Compounds without any hit were thinned out: in the full panel of roughly 83,000, 20% have a hit.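 Plates (96-well) were seeded with cells, treated with compound at one concentration, and incubated for 48 hours before percent growth was determined.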 Activity calls are given as the source filed them. How the source made its calls: active means growth percent below 10; inactive means the rest.
Assays:
Test in all cases: NCI-60 one-dose screen, 48 h (100 = growth as untreated, 0 = no growth, -100 = all killed)
Details in all cases: 10 µM unless noted
[1] = test system: NCI-H23 lung
[2] = test system: NCI-H322M lung
[3] = test system: HOP-62 NSCLC
[4] = test system: NCI-H460 lung
[5] = test system: HOP-92 NSCLC
[6] = test system: NCI-H522 lung
[7] = test system: A549/ATCC NSCLC
[8] = test system: 786-0 renal
[9] = test system: COLO 205 colon
[10] = test system: DU-145 prostate
[11] = test system: K-562 leukemia
[12] = test system: MALME-3M melanoma
[13] = test system: MDA-MB-231 breast
[14] = test system: RXF 393 renal
[15] = test system: SF-268 CNS
[16] = test system: SF-295 CNS
[17] = test system: SF-539 CNS
[18] = test system: UACC-257 melanoma
[19] = test system: M14 melanoma
[20] = test system: HCT-15 colon

Measured: growth

O=C1N=c2ccccc2=C1c1sc(=Nc2ccccc2)n(Nc2ccccc2)c1O
inactive: [1] 102% | [2] 107% | [3] 100% | [4] 101% | [5] 102% | [6] 90.9% | [7] 108% | [8] 101% | [9] 116% | [10] 115% | [11] 94.4% | [12] 108% | [13] 95.1% | [14] 107% | [15] 99.5% | [16] 102% | [17] 104% | [18] 106% | [19] 99.7% | [20] 102%

CN(C)/C=C1\SC(=Nc2ccc(Cl)cc2)NC1=O
inactive: [1] 103% | [2] 108% | [3] 114% | [4] 102% | [5] 102% | [6] 95.8% | [7] 100% | [8] 99.8% | [9] 119% | [10] 108% | [11] 101% | [12] 103% | [13] 92.7% | [14] 100% | [15] 101% | [16] 101% | [17] 96% | [18] 101% | [19] 109% | [20] 103%

C1CCN(c2nc(N3CCCCC3)nc(N3CCOCC3)n2)CC1
inactive: [1] 95.7% | [2] 105% | [3] 94.3% | [4] 109% | [5] 112% | [6] 78% | [7] 87% | [8] 97.3% | [9] 107% | [10] 119% | [11] 101% | [12] 100% | [13] 93.9% | [14] 107% | [15] 105% | [16] 111% | [17] 113% | [18] 97.1% | [19] 113% | [20] 105%

O=C(Nc1ccc(Br)cc1F)c1cc(F)ccc1O
active: [1] 3.95% | [3] 2.13% | [4] 3.38% | [5] -11.3% | [6] -1.14% | [7] 9.75% | [8] -4.66% | [11] 8.73% | [12] -21% | [13] -25.5% | [14] 4.59% | [16] -58.3% | [17] 4.66% | [18] -11.2% | [19] -11.3% | [20] 2.25%
inactive: [2] 10.4% | [9] 16.2% | [10] 15.4% | [15] 12.6%

O=C(COc1cc(O)c2c(=O)cc(-c3ccccc3)oc2c1)Nc1ccccc1C(F)(F)F
active: [4] -42.5% | [7] 0.206% | [8] 7.11% | [13] 9.62%
inactive: [1] 46.1% | [2] 62.2% | [3] 16.2% | [5] 51.6% | [6] 46.6% | [9] 60.1% | [10] 52.7% | [11] 49.2% | [12] 54.3% | [14] 63.4% | [15] 63.5% | [16] 34.6% | [17] 35.2% | [18] 73.4% | [19] 70.6% | [20] 53.4%

CCCCC1CCc2cccc3c(SCC(=O)N(C)c4ccc(Cl)cc4)cc[n+]1c23 (stereo not given)
inactive: [1] 98.9% | [2] 110% | [3] 107% | [4] 109% | [5] 127% | [6] 97.5% | [7] 106% | [8] 106% | [9] 108% | [10] 108% | [11] 91.5% | [12] 106% | [13] 109% | [14] 128% | [15] 113% | [16] 106% | [17] 110% | [18] 110% | [19] 105% | [20] 110%

O=C(Nc1ccc(I)cc1F)c1cc(Cl)ccc1O
inactive: [9] 42.8% | [10] 13.8%
active: [1] 1.96% | [2] 8.59% | [3] 2.14% | [4] 4% | [5] -15.8% | [6] -17.1% | [7] 7% | [8] -7.97% | [11] 8.14% | [12] -28.9% | [13] -17.6% | [14] 1.47% | [15] 5.87% | [16] -62.8% | [17] 2.65% | [18] -18.1% | [19] -22% | [20] 2.58%

O=C(Nc1ccc(N2CCNCC2)cn1)c1[nH]ncc1Nc1ncnc2sccc12
active: [6] -3.84% | [7] 4.12% | [8] -43.6% | [11] -60.1% | [12] -67.7% | [13] -35.8% | [17] -28.8% | [19] -61.3%
inactive: [1] 18.4% | [2] 59.1% | [3] 73% | [4] 43.1% | [5] 52.5% | [9] 29% | [10] 41.9% | [14] 46.6% | [15] 40.8% | [16] 97.3% | [18] 69.8% | [20] 69.7%

O=C(Nc1ccc(Br)cc1F)c1cc(Cl)ccc1O
inactive: [9] 24.2% | [10] 11.8%
active: [1] -8.01% | [2] 4.59% | [3] -14% | [4] 3.19% | [5] -18.8% | [6] -8.76% | [7] 8.65% | [8] -6.93% | [11] 5.34% | [12] -34.7% | [13] -27.9% | [14] -0.138% | [15] 2.69% | [16] -62.6% | [17] -1.11% | [18] -14% | [19] -28.3% | [20] 2.29%

Fc1ccc(Oc2ccc(Nc3ncnc4onc(-c5ccccc5)c34)cc2)cc1
inactive: [1] 104% | [2] 87.9% | [3] 105% | [4] 102% | [5] 88.8% | [6] 90.5% | [7] 90.1% | [8] 97.3% | [9] 122% | [10] 95.2% | [11] 113% | [12] 93.2% | [13] 70.7% | [14] 115% | [15] 83% | [16] 99.7% | [17] 90.1% | [18] 88.3% | [19] 104% | [20] 103%

CCOc1cccc(/C=N/NC(=O)C(=O)Nc2cccc(C(F)(F)F)c2)c1O
active: [6] -0.686% | [18] 5.14%
inactive: [1] 43.4% | [2] 30.7% | [3] 39.1% | [4] 15.2% | [5] 43.8% | [7] 21.3% | [8] 23% | [9] 11.5% | [10] 39.8% | [11] 21.7% | [12] 56.7% | [13] 31.7% | [14] 37.6% | [15] 35.4% | [16] 10% | [17] 11.7% | [19] 13.2% | [20] 22.3%

CCN1CCN(c2cc(C)c3cc(NC(=O)c4ccc(OC)c(OC)c4)ccc3n2)CC1
active: [11] 7.23%
inactive: [1] 58.2% | [2] 50.7% | [3] 50.7% | [4] 25.4% | [5] 56.4% | [6] 51.8% | [7] 33.3% | [8] 49% | [9] 11.9% | [10] 34.5% | [12] 39.7% | [13] 47.9% | [14] 31.1% | [15] 50.8% | [16] 32% | [17] 45.2% | [18] 57.9% | [19] 30.2% | [20] 30.3%

O=C1/C(=C\c2ccc[nH]2)c2ccccc2N1c1ccccc1
inactive: [1] 87.9% | [2] 91.7% | [3] 106% | [4] 95.8% | [5] 96% | [6] 75.5% | [7] 96% | [8] 98.1% | [9] 108% | [10] 112% | [11] 90.9% | [12] 103% | [13] 84.4% | [14] 105% | [15] 101% | [16] 104% | [17] 94% | [18] 110% | [19] 109% | [20] 82.7%

CC(C)c1ccc(S(=O)(=O)NC(=O)NC2CCCC2)cc1
inactive: [1] 101% | [2] 98% | [3] 100% | [4] 104% | [5] 107% | [6] 97.2% | [7] 87.7% | [8] 103% | [9] 108% | [10] 107% | [11] 103% | [12] 97.1% | [13] 102% | [14] 115% | [15] 101% | [16] 97.7% | [17] 96.1% | [18] 95.7% | [20] 97.3%
active: [19] -52.9%

Fc1cccc(COc2ccc(Nc3ncnc4onc(-c5ccccc5)c34)cc2)c1
active: [4] 2.61% | [6] 5.66% | [8] 8.18% | [9] 8.73% | [10] -29.8% | [14] -26.6% | [16] 2.77% | [17] -42.4% | [19] -23%
inactive: [1] 18.1% | [2] 23.1% | [3] 33.4% | [5] 46.3% | [7] 19.9% | [11] 12.1% | [12] 41% | [13] 13.8% | [15] 29.2% | [18] 54.8% | [20] 20.2%

CCOC(=O)c1cc2c(n1Cc1cc(OC)cc(OC)c1)-c1oncc1CCC2
active: [4] 6.91% | [6] -19.1% | [9] -54.8% | [11] 7.66% | [12] 8.25% | [16] -16.6% | [17] 2.3%
inactive: [1] 23.7% | [2] 28% | [3] 50.4% | [5] 57.5% | [7] 26.6% | [8] 41.9% | [10] 15.6% | [13] 15.5% | [14] 18.6% | [15] 33.5% | [18] 52.9% | [19] 25.3% | [20] 24.2%
